Molecules are shown by their SMILES. Values without a mark were called inactive. Inconclusive results are not listed. The source made the active and inactive calls. Unless noted, calls come from the whole dose curve; as a rule, active = well fitted curve in the direction sought with a large enough effect in the repeat runs; inconclusive = weak or mixed curves; inactive = no such curve, though single readings can be large; an effect the other way counts as inactive or inconclusive.

Test [1] is described as follows: qHTS assay to identify small molecule antagonists of the androgen receptor (AR) signaling pathway using the MDA cell line in the presence of 0.5 nM R1881 - cell viability counter screen (AID 1259242). Note: nearly all actives have a fitted effect of over 45% in size. Note: potency is the fitted concentration of half-maximal effect. In outline:
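Concentration-response screen of compounds for toxicity in MDA-kb2 reporter cells: 16 hr at 37C with 0.5 nM R1881, endpoint live-cell protease fluorescence measured in the reporter wells.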

For test [2], the target named is Estrogen receptor (Homo sapiens) (UniProt P03372). The experiment in a line: qHTS assay to identify small molecule antagonists of the estrogen receptor alpha (ER-alpha) signaling pathway using the BG1 cell line in the presence of 0.1 nM 17-beta-estradiol (AID 1259244). Note: nearly all actives have a fitted effect of over 50% in size. Note: potency is the fitted concentration of half-maximal effect. In outline:
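Compounds were tested against 0.1 nM (final) 17beta-estradiol in VM7Luc4E2 cells, which express full-length ER-alpha and an ERE-luciferase reporter; luminescence was recorded following 22 h exposure.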

A short description of test [3]: qHTS assay to identify small molecule HDAC inhibitors (AID 1259364). Note: potency is the fitted concentration of half-maximal effect.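 Note: wild-type HCT-116 cells with endogenous class I/II HDAC activity; nearly all actives have a fitted effect of over 45% in size.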 In outline: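 Screening used wild-type human colon HCT-116 cells incubated overnight, dosed with compounds for 2 hours, and assayed with a homogeneous luminogenic HDAC I/II reagent for 30 minutes at room temperature.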
Background: qHTS replaces the single test concentration by a dilution series.

Test [4] is described as follows: qHTS assay to identify small molecule HDAC inhibitors - cell viability counter screen (AID 1259365). Note: nearly all actives have a fitted effect of over 50% in size. Note: potency is the fitted concentration of half-maximal effect. In short, it runs like this: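 To flag cytotoxic hits, 1,500 wild-type HCT-116 cells per well, plated the day before, receive test compounds for 2hr at 37 C before CellTiter-Glo reagent and a luminescence read.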
The nature of test [5]: qHTS assay to identify small molecule agonists of the sonic hedgehog signaling (Shh) pathway - cell viability counter screen (AID 1259366). Note: nearly all actives have a fitted effect of over 50% in size. Note: potency is the fitted concentration of half-maximal effect. In outline:
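Fluorescence from CellTiter-Fluor reports live cells in this counter screen. NIH/3T3-derived Gli1-Luc reporter cells receive test compounds for 24hr at 37C; reagent goes in at 23hr.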

A short description of test [6]: qHTS assay to identify small molecule agonists of the sonic hedgehog signaling (Shh) pathway (AID 1259368; calls by dose curve; note: nearly all actives have a fitted effect of over 15% in size; note: potency is the fitted concentration of half-maximal effect). In short, it runs like this:
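Hedgehog pathway agonism scored by increased firefly luciferase luminescence in 3T3Gli1-Luc cells treated 24 hr at 37 C; detection used a 30 min room-temperature reagent incubation.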

Test [7] in a line: qHTS assay to identify small molecule phospholipidosis (PLD) inducers (AID 1259344; active = well fitted curve in the direction sought with a large enough effect; an effect the other way counts as inactive or inconclusive). In short, it runs like this:
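Image-based: LipidTOX Red pit count/intensity per well and per cell; HepG2, 24 h compound at 37 C, PFA fixation, Hoechst counterstain.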

Test [8] can be described thus: qHTS assay to identify small molecule antagonists of the sonic hedgehog signaling (Shh) pathway - cell viability counter screen (AID 1259367). Note: nearly all actives have a fitted effect of over 55% in size. Note: potency is the fitted concentration of half-maximal effect. In short, it runs like this:
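Tox21 library chemicals were tested on a Gli1-Luc NIH/3T3 clone (2,000 cells/well) stimulated by conditioned medium; viability was quantified as fluorescence from CellTiter-Fluor reagent added at 23 hr.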
% is set by controls: 0 for no effect and ±100 for the full control effect.

Chain of Estrogen receptor (Homo sapiens) (P03372 whole entry, looked up): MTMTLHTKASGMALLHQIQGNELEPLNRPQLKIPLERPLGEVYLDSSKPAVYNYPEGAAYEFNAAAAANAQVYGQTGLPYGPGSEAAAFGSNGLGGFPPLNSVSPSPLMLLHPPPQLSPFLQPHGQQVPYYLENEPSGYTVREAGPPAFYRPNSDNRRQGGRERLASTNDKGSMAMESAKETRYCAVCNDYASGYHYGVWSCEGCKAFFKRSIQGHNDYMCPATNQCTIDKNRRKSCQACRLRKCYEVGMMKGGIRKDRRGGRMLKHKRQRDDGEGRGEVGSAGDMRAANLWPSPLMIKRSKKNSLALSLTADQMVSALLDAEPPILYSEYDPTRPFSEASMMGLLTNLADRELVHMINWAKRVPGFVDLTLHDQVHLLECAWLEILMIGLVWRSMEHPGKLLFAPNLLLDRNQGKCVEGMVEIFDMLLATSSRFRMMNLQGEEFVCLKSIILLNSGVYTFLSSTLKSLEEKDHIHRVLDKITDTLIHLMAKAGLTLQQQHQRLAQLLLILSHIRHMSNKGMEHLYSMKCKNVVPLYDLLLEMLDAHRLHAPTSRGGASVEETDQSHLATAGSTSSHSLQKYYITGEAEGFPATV

Regarding `CCO/N=C(\CC)C1=C(O)CC(c2c(C)cc(C)cc2C)CC1=O` (centres undefined), the Potency entry in test [1], in test [2], in test [3], in test [4], in test [5] and in test [6] was “inactive” each time.

Consider `O=C(N[C@@H]1N=C(c2ccccc2F)c2cccc3c2N(CC3)C1=O)c1cc2ccccc2[nH]1`, for which the Potency entry in test [1], in test [4], in test [5], in test [8] and in test [6] was “inactive” each time. The PLD induction in test [7] was -5.27% [at 0.306 µM].

Turning to `O=C(NC(=O)c1c(F)cccc1F)Nc1ccc(Oc2ccc(C(F)(F)F)cc2Cl)cc1F`, the Potency result in test [3], in test [4], in test [5], in test [8] and in test [6] was “inactive” throughout.

As for `CC(C)[C@@H](Nc1ccc(C(F)(F)F)cc1Cl)C(=O)OC(C#N)c1cccc(Oc2ccccc2)c1` (some centres undefined), the Potency result in test [1], in test [2], in test [3], in test [4], in test [5] and in test [8] was “inactive” throughout. For the same compound, the Potency entry in test [6] is “inactive”.

In the case of `CCCCn1cc[n+](C)c1` (tested in a mixture with another compound), the Potency result in test [1], in test [3], in test [4], in test [5], in test [8] and in test [6] was “inactive” each time.

Consider `Cc1cc2c3c(c1)C(c1ccccc1)=N[C@@H](NC(=O)c1ccncc1)C(=O)N3CC2`, for which the Potency result in test [1], in test [2], in test [3], in test [4], in test [5] and in test [6] was “inactive” throughout.

As to `c1cc[n+]2c(c1)-c1cccc[n+]1CC2`, the Potency entry in test [1], in test [3], in test [4], in test [8] and in test [6] was “inactive” in each case. The Potency in test [2] was 26.6 µM (active).

For `CSC1=N[C@@](C)(c2ccccc2)C(=O)N1Nc1ccccc1`, in test [1], the Potency is 27.3 µM (active). For the same compound, the Potency entry in test [3], in test [4], in test [5], in test [8] and in test [6] was “inactive” throughout.

Regarding `CO/N=C(/C1=NOCCO1)c1ccccc1Oc1ncnc(Oc2ccccc2Cl)c1F`, the figures for the Potency in test [1] and in test [2] were 17.2 µM (active) and 4.85 µM (active), respectively. Further, the Potency entry in test [3], in test [4], in test [5], in test [8] and in test [6] was “inactive” throughout.

For `Cc1c([N+](=O)[O-])c(C)c([N+](=O)[O-])c(C(C)(C)C)c1[N+](=O)[O-]`, the Potency entry in test [1], in test [2], in test [3], in test [4], in test [5] and in test [8] was “inactive” in each case. Besides, the Potency result in test [6] was “inactive”.

In the case of `Nc1ccc(N=Nc2ccccc2)cc1`, the Potency result in test [2] and in test [4] was “inactive” throughout. Further, the outcome in test [7] was inactive. Also, the Potency is 8.63 µM (active) in test [3], 15.4 µM (active) in test [5], 3.44 µM (active) in test [8] and 4.86 µM (active) in test [6].

For the compound `c1ccc2c(c1)cc1ccc3cccc4ccc2c1c34`, the Potency entry in test [1], in test [3], in test [4], in test [8] and in test [6] was “inactive” in each case.

For `CCc1cccc(C)c1N(C(=O)CCl)[C@@H](C)COC`, the Potency result in test [1], in test [3], in test [4], in test [5], in test [8] and in test [6] was “inactive” each time.

Consider `C[N+]1(C)[C@@H]2CC[C@H]1CC(OC(=O)C(CO)c1ccccc1)C2` (some centres undefined), for which the Potency result in test [1], in test [3], in test [4], in test [5] and in test [6] was “inactive” in each case. For the same compound, the compound was classed as inactive in test [7].

Take `Cc1cc(C2CC2)nc(Nc2ccccc2)n1`: the Potency result in test [1], in test [2], in test [4] and in test [6] was “inactive” in each case. Also, the Potency in test [3] is 24.3 µM (active); in test [5], 48.6 µM (active).

`C#CCO`: the Potency entry in test [1], in test [2], in test [3], in test [4], in test [5] and in test [6] was “inactive” each time.

Consider `OCC(Br)CBr` (centres undefined), for which the Potency result in test [1], in test [2], in test [3], in test [4], in test [5] and in test [6] was “inactive” each time.

Regarding `CCC(C)Nc1c([N+](=O)[O-])cc(C(C)(C)C)cc1[N+](=O)[O-]` (centres undefined), the Potency result in test [1], in test [2], in test [3], in test [4], in test [5] and in test [8] was “inactive” throughout. Further, in test [6], the Potency result is “inactive”.

With `O=C(O)CCCCCCNC1c2ccccc2CCc2ccccc21`, the Potency entry in test [1], in test [3], in test [4], in test [5], in test [8] and in test [6] was “inactive” in each case. Also, in test [7], the result was inactive.

`CCC(C)c1cccc(C(C)CC)c1O` (centres undefined): the Potency entry in test [1], in test [2], in test [3], in test [4], in test [8] and in test [6] was “inactive” throughout.

Take `FC(F)C(F)(F)OCC(Cn1cncn1)c1ccc(Cl)cc1Cl` (centres undefined): the Potency entry in test [1], in test [3] and in test [6] was “inactive” throughout. Also, the Potency in test [5] was 48.3 µM (active).

On to `c1csc(-c2ccc(-c3cccs3)s2)c1`, for which the Potency entry in test [1], in test [4] and in test [5] was “inactive” in each case. The Potency in test [3] is 5.45 µM (active); in test [6], 9.69 µM (active).

Consider `COC(=O)c1ccccc1S(=O)(=O)NC(=O)Nc1nc(C)nc(OC)n1`, for which the Potency entry in test [1], in test [3], in test [4], in test [5], in test [8] and in test [6] was “inactive” throughout.

For `CCN1CCC2(CC1)COc1cc3c(cc12)N(C(=O)c1ccc(-c2ccc(-c4nnc(C)o4)cc2C)cc1)CC3`, the values for the Potency in test [2], in test [5] and in test [8] were 50.2 µM (active), 63.3 µM (active) and 63.3 µM (active), respectively. Further, the Potency result in test [3], in test [4] and in test [6] was “inactive” each time.

Consider `O=C1C[C@@H]2OCC=C3CN4CC[C@]56c7ccccc7N1[C@H]5[C@H]2[C@H]3C[C@H]46`, for which the Potency entry in test [1], in test [3], in test [4] and in test [6] was “inactive” each time. The compound was called inactive in test [7].

`CCC[CH2][Sn]([CH2]CCC)([CH2]CCC)[CH2]CCC`: the Potency result in test [3] and in test [6] was “inactive” in each case. Moreover, the Potency in test [5] was 13.7 µM (active).

Consider `CC(O)C(=O)[O][Hg][c]1ccccc1` (centres undefined), for which the Potency is 6.11 µM (active) in test [1]; 8.63 µM (active) in test [2]; 4.33 µM (active) in test [3]; 4.33 µM (active) in test [4]; 0.969 µM (active) in test [5]. The Potency entry in test [6] is “inactive”.

In the case of `CCCN`, the Potency result in test [1], in test [3], in test [4], in test [5], in test [8] and in test [6] was “inactive” each time.

On to `CN1CCc2cc3c(cc2C1O)OCO3` (centres undefined), for which the Potency result in test [1], in test [3] and in test [6] was “inactive” each time.

Take `ClCBr`: the Potency entry in test [1], in test [3], in test [4], in test [5], in test [8] and in test [6] was “inactive” each time.

Take `CO/N=C(\C(=O)OC)c1ccccc1CO/N=C(\C)c1cccc(C(F)(F)F)c1`: the Potency result in test [3], in test [4], in test [5], in test [8] and in test [6] was “inactive” throughout.
